Test [1] in a line: AP1 Signaling Pathway (AID 357).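 Also: ME-180 reporter cells stimulated with EGF at its EC50 level; % is scaled to controls: 0 for no effect and ±100 for the full control effect.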 As to conditions: ME-180 AP-1-bla reporter, EGF-induced, beta-lactamase ratio, 5 h; at 17.2 µM (top of the series) unless noted. An outline of the steps: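 AP-1-bla ME-180 cells, Opti-MEM + 0.5% dialyzed FBS, plated overnight 37 °C. Cpd titration + EC50 EGF, 5 h 37 °C. CCF4 2.5 h RT; ex 405, em 460/530 ratio → %activity, AC50.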
Test [2] can be described thus: NFAT Signaling Pathway (AID 444).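 Also: carbachol stimulus at about its EC50 of 1 µM final; % is scaled to controls: 0 for no effect and ±100 for the full control effect.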 As to conditions: Jurkat NFAT-bla M1, carbachol, beta-lactamase ratio, 5 h; at 17.2 µM (top of the series) unless noted. An outline of the steps: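 Read-out: CCF4 FRET ratio (460 nm/530 nm) after 1 h RT dye loading, used for %activity and AC50 from titration series. Cells: Jurkat NFAT-β-lactamase/M1 line, treated with compound plus 1 uM carbachol for 5 h, 37 °C.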

A short description of test [3]: Stat Signaling Pathway (AID 446).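 Also: ME-180 cervical cancer cells given 40 pM IL-6 alongside compound; SIE-controlled beta-lactamase reporter measured as 460/530 nm FRET emission ratio; % is scaled to controls: 0 for no effect and ±100 for the full control effect.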 As to conditions: ME-180 (cervical carcinoma) SIE beta-lactamase reporter, IL-6 stimulated, 5 h; at 17.2 µM (top of the series) unless noted. An outline of the steps:
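ME-180 SIE-bla cells; overnight plating; cpd + IL-6 40 pM, 5 h, 37 C; LiveBLAzer 2.5 h RT; 460/530 nm emission ratio. Normalized to 300 pM IL-6 and 125 nM JAK inhibitor controls.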

Test [4] has as its target Glucocorticoid receptor (Homo sapiens) (UniProt P04150). Nature of the test: GR-GFP Redistribution (AID 450;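 active = compounds whose dose series gives a full or clear partial fitted curve of increased nuclear translocation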; also: potency is read from the fitted curve at half-maximal effect).
Test [5] shares this target. Nature of the test: GR-EFC Redistribution (AID 451; calls by dose curve; also: potency is read from the fitted curve at half-maximal effect). As to conditions: CHO-K1 GR-EFC translocation, beta-gal luminescence, 2 h. The procedure, abridged: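 Translocation of GR-ED fusion to nuclear EA restores b-gal, read by luminescence after 1 h room-temperature detection. Engineered CHO-K1 biosensor cells, 1,000/well, exposed 2 h at 37 C to titrations up to 46 uM final.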

For test [6], the target named is Mitogen-activated protein kinase 10 (Mus musculus) (UniProt Q61831). The test is described as follows: JNK3 AlphaScreen Assay (AID 530).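 Also: kinase came from lysate of stimulated human HepG2 cells; signal reports phosphorylation of biotinylated GST-cJun 1-79 at Ser73 with 10 µM ATP; % is scaled to controls: 0 for no effect and ±100 for the full control effect.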 The procedure, abridged: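 Room-temperature AlphaScreen kinase assay; pre-activated HepG2 lysate as JNK3 source, biotin-GST-cJun(1-79) substrate, 10 uM ATP, compound 15 min preincubation.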
In general terms: Alpha assays give light when donor and acceptor beads are brought close together.

For test [7], the target named is 3',5'-cyclic-AMP phosphodiesterase 4B (Homo sapiens) (UniProt Q07343). Nature of the test: qHTS Assay for Inhibitors of PDE-IV (AID 607; active = well fitted activation curve with a large enough effect in the main read-out, with a control signal flat, not every such curve was filed as active; also: % of control where 0% means no effect). The procedure, abridged:
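ACTOne HEK293 cells carry a modified cAMP-gated CNG channel and express endogenous PDE4; plated 1000 cells/well, compounds up to 22.9 uM final. Membrane-potential dye fluorescence (ex 535/em 590) was read; parental cells received 10 uM forskolin + 100 uM RO 20-1724.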

Each structure is given as a SMILES string. Values without a mark were called inactive. Results filed as inconclusive are left out. The source made the active and inactive calls. Unless noted, calls follow the shape of the dose curve; as a rule, active = well fitted curve in either direction with a large enough effect (not every such curve was filed as active); inconclusive = small, poorly fitted or top-dose-only effect, or another doubt; inactive = flat fitted curve, though single readings scatter.

Glucocorticoid receptor (Homo sapiens), sequence (P04150 whole entry, looked up, the tested form may be a part): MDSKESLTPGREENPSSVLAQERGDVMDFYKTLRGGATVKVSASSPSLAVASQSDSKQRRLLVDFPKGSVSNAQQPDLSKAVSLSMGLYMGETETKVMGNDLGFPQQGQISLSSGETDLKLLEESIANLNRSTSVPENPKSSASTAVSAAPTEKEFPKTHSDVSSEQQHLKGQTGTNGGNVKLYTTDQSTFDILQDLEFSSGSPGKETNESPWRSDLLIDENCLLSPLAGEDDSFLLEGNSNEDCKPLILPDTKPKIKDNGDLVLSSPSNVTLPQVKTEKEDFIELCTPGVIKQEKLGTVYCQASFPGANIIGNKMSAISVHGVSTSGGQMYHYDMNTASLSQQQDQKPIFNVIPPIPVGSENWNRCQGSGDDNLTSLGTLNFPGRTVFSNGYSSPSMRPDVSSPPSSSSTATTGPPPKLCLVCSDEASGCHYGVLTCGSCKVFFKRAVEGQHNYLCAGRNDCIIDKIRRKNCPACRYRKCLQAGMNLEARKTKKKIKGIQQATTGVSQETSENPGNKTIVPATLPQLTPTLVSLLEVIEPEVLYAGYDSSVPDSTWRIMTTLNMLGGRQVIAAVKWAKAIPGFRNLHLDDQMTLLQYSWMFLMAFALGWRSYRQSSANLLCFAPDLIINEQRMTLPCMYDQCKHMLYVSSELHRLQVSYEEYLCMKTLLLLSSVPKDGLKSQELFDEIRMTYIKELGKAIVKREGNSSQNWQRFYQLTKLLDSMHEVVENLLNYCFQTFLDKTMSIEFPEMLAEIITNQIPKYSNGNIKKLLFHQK
3',5'-cyclic-AMP phosphodiesterase 4B (Homo sapiens), sequence (Q07343 whole entry, looked up): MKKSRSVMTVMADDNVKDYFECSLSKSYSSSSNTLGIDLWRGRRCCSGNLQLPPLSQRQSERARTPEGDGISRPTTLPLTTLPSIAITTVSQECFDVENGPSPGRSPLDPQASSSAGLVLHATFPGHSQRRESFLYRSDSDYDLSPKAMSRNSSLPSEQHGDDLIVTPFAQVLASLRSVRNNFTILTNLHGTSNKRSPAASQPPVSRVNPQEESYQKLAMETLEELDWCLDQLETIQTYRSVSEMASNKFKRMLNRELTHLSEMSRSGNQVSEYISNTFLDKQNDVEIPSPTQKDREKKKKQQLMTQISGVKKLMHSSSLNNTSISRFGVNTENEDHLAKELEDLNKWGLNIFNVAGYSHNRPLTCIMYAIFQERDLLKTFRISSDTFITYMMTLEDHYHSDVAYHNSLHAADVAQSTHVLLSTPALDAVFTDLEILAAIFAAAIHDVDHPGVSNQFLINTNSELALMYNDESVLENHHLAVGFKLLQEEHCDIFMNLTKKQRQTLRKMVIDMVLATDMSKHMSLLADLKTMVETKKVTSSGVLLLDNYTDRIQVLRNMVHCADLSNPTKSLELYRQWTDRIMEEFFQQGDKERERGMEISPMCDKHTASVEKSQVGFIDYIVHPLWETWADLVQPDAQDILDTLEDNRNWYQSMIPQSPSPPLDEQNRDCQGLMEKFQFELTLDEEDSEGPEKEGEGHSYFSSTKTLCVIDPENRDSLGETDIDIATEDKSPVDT

For `Cc1cc(O)c(C(C)C)cc1N=C1CSC(=O)N1`, the activity change, negative = inhibition in test [1] was -11.9%; in test [2] it was -9.06%. In test [3], the activity, negative = inhibition was -6.54%. Moreover, in test [4], the Potency is over 20.6 µM.

For the molecule `CCOC(=O)CSc1nc(NC#N)nc(N(CC)CC)n1`, the activity change, negative = inhibition in test [1] is 8.62%; in test [2], -5.47%. In addition, in test [3], the activity, negative = inhibition was -5.41%. For the same molecule, in test [4], the Potency was over 20.6 µM.

On to `COc1cccc(OC)c1-c1nn2c(-c3ccco3)nnc2s1`, for which the activity change, negative = inhibition in test [1] is -10.9%; in test [2] it was -8.25%. In addition, the activity, negative = inhibition in test [3] is -4.43%. The Potency in test [4] was over 20.6 µM.

As for `Oc1ccc2c(c1)C1CCCC1(N1CCOCC1)O2` (stereo not drawn), the results for the activity change, negative = inhibition in test [1] and in test [2] were -13.6% and 16.1%, respectively. For the same molecule, in test [3], the activity, negative = inhibition is 2.31%. Besides, the Potency in test [4] is over 20.6 µM.

Turning to `O=c1[nH]c(-c2ccccn2)nc2ccccc12`, the figures for the activity change, negative = inhibition in test [1] and in test [2] were -2.38% and -10.6%, respectively. Moreover, the activity, negative = inhibition in test [3] is 13.3%. Moreover, the Potency in test [4] is over 20.6 µM.

For the molecule `CCN(CC)CCCN1C(=O)C(=O)/C(=C(/O)c2ccccc2)C1c1cc(OC)ccc1OC` (stereo not drawn), the results for the activity change, negative = inhibition in test [1] and in test [2] were 3.34% and 7.04%, respectively. The activity, negative = inhibition in test [3] is 3.31%. Further, in test [4], the Potency was over 20.6 µM.

With `C=C(c1ccc(OCCO)cc1)c1ccc(OCCO)cc1`, the activity change, negative = inhibition in test [1] is -5.64%; in test [2] it was -1.3%. For the same molecule, the activity, negative = inhibition in test [3] was -3.23%. In test [4], the Potency is over 20.6 µM.

Turning to `CCOC(=O)CSc1nc(N2CCOCC2)c2c(c1C#N)CC(C)(C)N(C)C2`, the activity change, negative = inhibition was -8.24% in test [1] and -17.7% in test [2]. The activity, negative = inhibition in test [3] is 1.11%. Also, in test [4], the Potency is over 20.6 µM.

For the molecule `C[C@]12CC[C@@H]3c4ccc(O[C@@H]5O[C@H](C(=O)O)[C@@H](O)[C@H](O)[C@H]5O)cc4CC[C@H]3[C@@H]1C[C@@H](O)[C@@H]2O`, the activity change, negative = inhibition in test [1] is 4.45%; in test [2], -30%. Also, the activity, negative = inhibition in test [3] is 11.5%. In addition, in test [4], the Potency is over 20.6 µM.

For `CSc1nncc(=O)[nH]1`, the activity change, negative = inhibition in test [1] is 16.2%; in test [2] it was 0.69%. Moreover, the activity, negative = inhibition in test [3] is -3.78%. Besides, the Potency in test [4] was over 20.6 µM.

For the molecule `COc1ccccc1NC(=O)CSc1nnc(-c2ccc(NC(C)=O)cc2)n1C`, the activity change, negative = inhibition was -3.49% in test [1] and -2.99% in test [2]. The activity, negative = inhibition in test [3] is -0.879%. The Potency in test [4] was over 20.6 µM.

For `CCC(NC(=O)Nc1nnc(C(F)(F)F)s1)(C(F)(F)F)C(F)(F)F`, the activity change, negative = inhibition in test [1] was 18.4%; in test [2], -115% (active). The activity, negative = inhibition in test [3] is -38.4%. The Potency in test [4] is over 20.6 µM.

As to `CC1(C)Cc2c(C#N)c(SCCC#N)nc(N3CCOCC3)c2CS1`, the figures for the activity change, negative = inhibition in test [1] and in test [2] were -12.8% and 3.6%, respectively. Besides, the activity, negative = inhibition in test [3] is -3.44%. The Potency in test [4] is over 20.6 µM.

Take `CCOC(=O)c1[nH]c2ccc(Br)cc2c1NC(=O)CCN1CCN(C(=O)OCC)CC1`: the figures for the activity change, negative = inhibition in test [1] and in test [2] were -25% and -25.7%, respectively. Moreover, the activity, negative = inhibition in test [3] was -26.2%. In addition, the Potency in test [4] is over 20.6 µM.

For the molecule `COc1ccc(OC)c2c1CCC2=O`, the activity change, negative = inhibition is -7.3% in test [1] and -3.76% in test [2]. The activity, negative = inhibition in test [3] was 6.79%. Besides, the Potency in test [4] is over 20.6 µM.

As for `Cc1ccc(-n2ncc3c(NCCCOC(C)C)ncnc32)c(C)c1`, the results for the activity change, negative = inhibition in test [1] and in test [2] were -18.8% and 25.7%, respectively. The activity, negative = inhibition in test [3] was -8.86%. Further, the Potency in test [4] was over 20.6 µM.

Take `CC(C)(C#N)C(C)(C)c1nn[nH]n1`: the activity change, negative = inhibition in test [1] was 6.02%; in test [2], 0.881%. Further, in test [3], the activity, negative = inhibition was 8.72%. Also, the Potency in test [4] is over 20.6 µM.

With `COc1ccccc1C1CC(c2ccc(Cl)cc2)Nc2nc(N)nn21` (stereo not drawn), the activity change, negative = inhibition is 6.6% in test [1] and 22.1% in test [2]. Further, the activity, negative = inhibition in test [3] is -2.9%. In addition, the Potency in test [4] was over 20.6 µM.

In the case of `CC(C)CNc1nc2c(c(=O)n(C)c(=O)n2C)n1Cc1cccc(Br)c1`, the activity change, negative = inhibition was -13.5% in test [1] and -2.14% in test [2]. Besides, the activity, negative = inhibition in test [3] was -18.2%. In test [4], the Potency was over 20.6 µM.

Turning to `COc1cc(OC)cc(C(=O)N2CCC(N3CCN(c4ccccc4)CC3)CC2)c1`, the activity change, negative = inhibition in test [1] was 5.25%; in test [2] it was -4.18%. For the same molecule, in test [3], the activity, negative = inhibition was 4.25%. In addition, in test [4], the Potency was over 20.6 µM.

Regarding `O=C(c1coc(=O)c(Br)c1)N1CCOCC1`, the activity change, negative = inhibition in test [1] was 6.25%; in test [2] it was 21.3%. Moreover, in test [3], the activity, negative = inhibition is 1.69%. Moreover, in test [4], the Potency is over 20.6 µM.

Turning to `COc1ccc(OC)c(C2/C(=C(/O)c3cnn(-c4ccccc4)c3C)C(=O)C(=O)N2CCN(C)C)c1` (stereo not drawn), the values for the activity change, negative = inhibition in test [1] and in test [2] were 0.346% and 4.77%, respectively. In test [3], the activity, negative = inhibition was 3.03%. Besides, in test [4], the Potency was over 20.6 µM.

Consider `Nc1cccc(C(=O)O)c1`, for which the values for the activity change, negative = inhibition in test [1] and in test [2] were 8.42% and 20.2%, respectively. Also, the activity, negative = inhibition in test [3] is 4.89%. Also, in test [4], the Potency was over 20.6 µM.

For the molecule `COc1cc(S(=O)(=O)N2CCN(C)CC2)c(OC)cc1Br`, the activity change, negative = inhibition in test [1] is 9.1%; in test [2], -13.8%. Moreover, the activity, negative = inhibition in test [3] is 3.25%. For the same molecule, in test [4], the Potency was over 20.6 µM.

Turning to `Cc1cc2c(c(=O)o1)C(Cc1ccccc1)C(C#N)=C(N)O2` (stereo not drawn), the results for the activity change, negative = inhibition in test [1] and in test [2] were 4.23% and 9.9%, respectively. Also, the activity, negative = inhibition in test [3] was -12.4%. In addition, the Potency in test [4] was over 20.6 µM.

On to `CCOc1ccc(-c2nnc3sc(-c4c(OC)cccc4OC)nn23)cc1`, for which the activity change, negative = inhibition in test [1] was 3.89%; in test [2], -3.46%. For the same molecule, the activity, negative = inhibition in test [3] is 8.95%. The Potency in test [4] was over 20.6 µM.

Consider `CC(C)N1CCc2c(sc(N)c2C#N)C1`, for which the activity change, negative = inhibition in test [1] was 5.12%; in test [2] it was -22.4%. Also, the activity, negative = inhibition in test [3] is -5%. Further, the Potency in test [4] was over 20.6 µM.

As for `O=C(c1ccco1)N1CCN(CCOCCOc2cccc3ccccc23)CC1`, the activity change, negative = inhibition is 1.08% in test [1] and -2.55% in test [2]. The activity, negative = inhibition in test [3] was -10%. Moreover, in test [4], the Potency is over 20.6 µM.

Consider `O=C(NCC(F)(F)F)N1CCOCC1`, for which the activity change, negative = inhibition was 6.11% in test [1] and 0.794% in test [2]. Also, in test [3], the activity, negative = inhibition was -4.01%. Further, in test [4], the Potency was over 20.6 µM.

For `C[N+](C)(C)CCN[N@@+]1(C)CCCc2ccccc21`, the activity change, negative = inhibition in test [1] was -2.74% [at 7.69 µM]; in test [2], -8.45% [at 7.69 µM]; in test [6], 4.98% [at 11.4 µM]. In test [3], the activity, negative = inhibition is 7.61% [at 7.69 µM]. In addition, the Potency in test [4] is over 46 µM; in test [5], over 9.22 µM. The Potency entry in test [7] was “inactive”.

The record behind these values is PubChem BioAssay (NCATS).
